Results filed as inconclusive are left out. A structure can be active in one record and inactive in another. Active and inactive are the calls of the source. Rule for the calls: active = hit-call score of the fitted dose curve at least 0.9, where 1 is the maximum; inconclusive = response in the unintended direction; inactive = score below 0.9.

In assay [1] the target is Cytochrome P450 2C19 (Homo sapiens) (UniProt P33261). Kind of assay: NVS_ADME_hCYP2C19: NovaScreen (NVS) CYP450-related Enzyme Activity (ADME) Assay for human CYP2C19 (AID 2283113).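 For AC50: potency for inhibition seen as loss of fluorescent signal.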 The procedure, abridged: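 Biochemical CYP2C19 inhibition screen: insect-cell recombinant protein plus fluorescent substrate, 1 h, fluorescence intensity. Acetonitrile defined baseline activity. Single 10 uM concentration in duplicate, with concentration-response follow-up for actives.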

Assay [2] addresses rat CYP2A2, Cyp2a2 (gene 24895) (UniProt P15149). Briefly: NVS_ADME_rCYP2A2: NovaScreen (NVS) CYP450-related Enzyme Activity (ADME) Assay for rat CYP2A2 (AID 2283116). The procedure, abridged:
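Compounds first tested in duplicate at 10 uM, then in singleton concentration series up to 20 uM when over threshold. Activity of the recombinant enzyme read by fluorescence at 0.2 h, normalised to acetonitrile vehicle.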

Assay [3] concerns the target rat CYP2C13, Cyp2c13 (gene 171521) (UniProt P20814). Kind of assay: NVS_ADME_rCYP2C13: NovaScreen (NVS) CYP450-related Enzyme Activity (ADME) Assay for rat CYP2C13 (AID 2283121). The procedure, abridged:
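Inhibition is read as decreased fluorescent product formation, referenced to acetonitrile vehicle. Cell-free recombinant rat Cyp2c13 reaction ran 0.75 hour; compounds first at 10 uM in duplicate, then concentration series for actives.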

Assay [4] deals with rat CYP3A2, Cyp3a2 (gene 266682) (UniProt P05183). Briefly: NVS_ADME_rCYP3A2: NovaScreen (NVS) CYP450-related Enzyme Activity (ADME) Assay for rat CYP3A2 (AID 2283128). The procedure, abridged:
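Fluorescence readout of extracted rat CYP3A2 activity 0.5 h post-dose, acetonitrile as negative control. Single-point testing in duplicate at 10 uM, followed by concentration series to a 20 uM maximum for actives.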

The target in assay [5] is human Beta-secretase (BACE), BACE1 (gene 23621) (UniProt P56817). Kind of assay: NVS_ENZ_hBACE: NovaScreen (NVS) Enzymatic Assay for human Beta-secretase (BACE) (AID 2283140).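 Note: hits are inhibitors that reduce fluorescent substrate signal versus DMSO.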 The method, boiled down: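 SF9-expressed enzyme, cell-free; fluorescent substrate readout after 1 h. Screened at 25 uM single concentration, duplicate; hits retested in concentration series. Activity relative to DMSO baseline, loss-of-signal.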

Assay [6] has as its target Cytochrome P450 3A4 (Homo sapiens) (UniProt P08684). Briefly: NVS_ADME_hCYP3A4: NovaScreen (NVS) CYP450-related Enzyme Activity (ADME) Assay for human CYP3A4 (AID 2283110). The procedure, abridged: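 Recombinant CYP3A4 from insect cells, fluorescence enzyme read-out, 0.33 h after chemical addition. Acetonitrile = negative control/baseline. Primary HTS: 10 uM in duplicate; actives re-tested in concentration series.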

In assay [7] the target is human AKT serine/threonine Kinase 2 (AKT2), AKT2 (gene 208) (UniProt P31751). Kind of assay: NVS_ENZ_hAKT2: NovaScreen (NVS) Enzymatic Assay for human AKT serine/threonine Kinase 2 (AKT2) (AID 2283141). The method, boiled down: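 Cell-free fluorescence/electrophoretic mobility shift readout of recombinant human AKT2 activity, 1 h after chemical dosing. Duplicate primary screen at 25 uM, then singleton concentration-response up to 50 uM; loss of signal versus DMSO baseline.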

In assay [8] the target is human Caspase 5 (CASP5), CASP5 (gene 838) (UniProt P51878). Briefly: NVS_ENZ_hCASP5: NovaScreen (NVS) Enzymatic Assay for human Caspase 5 (CASP5) (AID 2283137). The procedure, abridged: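 Fluorescent substrate readout of CASP5 activity (loss-of-signal), measured 2 h post-dose. Protein expressed in E. coli. Primary screen duplicate at 25 uM; actives meeting threshold (e.g., 30% inhibition) rerun singleton, max 50 uM.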

A further assay deals with Caspase-3 (Homo sapiens) (UniProt P42574). Kind of assay: NVS_ENZ_hCASP3: NovaScreen (NVS) Enzymatic Assay for human Caspase 3 (CASP3) (AID 2283139). The procedure, abridged: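 Single-concentration screening at 25 uM in duplicate, with concentration-response follow-up to a 50 uM maximum for chemicals passing the threshold. Caspase-3 (human, E. coli-expressed) activity was read as substrate fluorescence after 1 h, with loss of signal relative to DMSO.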

Assay [9] deals with human AKT serine/threonine Kinase 1 (AKT1), AKT1 (gene 207) (UniProt P31749). Kind of assay: NVS_ENZ_hAKT1: NovaScreen (NVS) Enzymatic Assay for human AKT serine/threonine Kinase 1 (AKT1) (AID 2283138). The procedure, abridged: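 Fluorescence and mobility-shift readout of kinase activity, taken 1 h post-dosing in a cell-free format with recombinant protein. Primary screen at 25 uM in duplicate; hits (e.g. 30% inhibition) retested in concentration series topping at 50 uM.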

Assay [10] deals with human Caspase 4 (CASP4), CASP4 (gene 837) (UniProt P49662). Briefly: NVS_ENZ_hCASP4: NovaScreen (NVS) Enzymatic Assay for human Caspase 4 (CASP4) (AID 2283143). The method, boiled down:
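Compounds were first tested in duplicate at 25 uM, and hits were titrated singly to a 50 uM maximum. Recombinant protease from E. coli was read by fluorescence 2 h post-dose, and activity loss was fitted against the DMSO baseline.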

The target in assay [11] is human Acid Phosphatase 1 (ACP1), ACP1 (gene 52) (UniProt P24666). Kind of assay: NVS_ENZ_hACP1: NovaScreen (NVS) Enzymatic Assay for human Acid Phosphatase 1 (ACP1) (AID 2283136). The method, boiled down: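 Cell-free fluorescence read-out of phosphatase activity, substrate and product separated by mobility shift, taken 1.5 h after compound addition; protein produced in Sf9. Single 25 uM duplicate screen, followed by concentration series for actives, scored as signal loss relative to DMSO.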

The target of assay [12] is human CYP2C9, CYP2C9 (gene 1559) (UniProt P11712). Kind of assay: NVS_ADME_hCYP2C9: NovaScreen (NVS) CYP450-related Enzyme Activity (ADME) Assay for human CYP2C9 (AID 2283108). The method, boiled down: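 Recombinant human CYP2C9 expressed in SF9 cells, fluorogenic substrate, fluorescence read 0.75 h after dosing. Chemicals first run in duplicate at 10 uM, with actives followed in concentration series; loss of signal versus acetonitrile baseline.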

Sequence of human AKT serine/threonine Kinase 2 (AKT2), AKT2 (gene 208) (P31751 whole entry, looked up): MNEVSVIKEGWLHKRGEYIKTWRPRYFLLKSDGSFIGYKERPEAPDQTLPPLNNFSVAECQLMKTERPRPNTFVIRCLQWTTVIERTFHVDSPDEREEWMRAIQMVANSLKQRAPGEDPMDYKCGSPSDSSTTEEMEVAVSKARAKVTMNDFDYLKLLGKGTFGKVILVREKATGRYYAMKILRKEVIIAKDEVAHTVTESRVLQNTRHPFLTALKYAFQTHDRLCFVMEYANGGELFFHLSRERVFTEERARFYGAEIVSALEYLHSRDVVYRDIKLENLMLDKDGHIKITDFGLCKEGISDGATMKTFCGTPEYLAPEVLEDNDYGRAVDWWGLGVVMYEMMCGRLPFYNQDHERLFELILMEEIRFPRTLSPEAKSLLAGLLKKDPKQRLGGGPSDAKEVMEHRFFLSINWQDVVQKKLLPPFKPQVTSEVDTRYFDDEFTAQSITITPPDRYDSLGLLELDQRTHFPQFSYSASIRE
Sequence of rat CYP2A2, Cyp2a2 (gene 24895) (P15149 whole entry, looked up): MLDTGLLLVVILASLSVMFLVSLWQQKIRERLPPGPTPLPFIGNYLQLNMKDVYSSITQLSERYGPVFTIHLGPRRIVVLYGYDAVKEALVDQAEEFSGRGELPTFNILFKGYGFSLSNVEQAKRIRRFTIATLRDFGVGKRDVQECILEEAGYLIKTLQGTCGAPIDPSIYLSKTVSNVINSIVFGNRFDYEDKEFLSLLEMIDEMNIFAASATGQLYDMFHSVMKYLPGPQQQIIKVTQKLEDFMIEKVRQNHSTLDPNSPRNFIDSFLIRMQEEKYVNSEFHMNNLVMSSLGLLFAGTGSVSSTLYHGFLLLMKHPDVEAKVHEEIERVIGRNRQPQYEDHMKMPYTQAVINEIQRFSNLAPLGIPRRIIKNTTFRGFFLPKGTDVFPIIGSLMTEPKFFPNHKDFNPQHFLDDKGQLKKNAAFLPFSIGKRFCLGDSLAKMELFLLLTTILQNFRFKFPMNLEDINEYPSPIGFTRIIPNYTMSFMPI
Sequence of human AKT serine/threonine Kinase 1 (AKT1), AKT1 (gene 207) (P31749 whole entry, looked up): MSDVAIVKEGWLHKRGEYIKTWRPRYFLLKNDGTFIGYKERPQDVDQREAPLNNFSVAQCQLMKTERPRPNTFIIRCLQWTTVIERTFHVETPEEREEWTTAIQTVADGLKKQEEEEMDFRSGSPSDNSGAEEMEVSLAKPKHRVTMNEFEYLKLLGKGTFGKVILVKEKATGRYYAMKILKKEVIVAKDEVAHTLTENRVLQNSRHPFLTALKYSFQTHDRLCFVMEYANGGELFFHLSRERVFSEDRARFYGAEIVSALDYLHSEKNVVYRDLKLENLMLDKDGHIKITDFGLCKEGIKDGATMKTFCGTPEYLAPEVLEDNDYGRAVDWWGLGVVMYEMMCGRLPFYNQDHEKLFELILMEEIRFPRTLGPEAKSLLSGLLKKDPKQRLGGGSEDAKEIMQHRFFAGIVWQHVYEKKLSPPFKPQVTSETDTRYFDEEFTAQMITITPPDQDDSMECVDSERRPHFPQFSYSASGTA
Sequence of human Beta-secretase (BACE), BACE1 (gene 23621) (P56817 whole entry, looked up): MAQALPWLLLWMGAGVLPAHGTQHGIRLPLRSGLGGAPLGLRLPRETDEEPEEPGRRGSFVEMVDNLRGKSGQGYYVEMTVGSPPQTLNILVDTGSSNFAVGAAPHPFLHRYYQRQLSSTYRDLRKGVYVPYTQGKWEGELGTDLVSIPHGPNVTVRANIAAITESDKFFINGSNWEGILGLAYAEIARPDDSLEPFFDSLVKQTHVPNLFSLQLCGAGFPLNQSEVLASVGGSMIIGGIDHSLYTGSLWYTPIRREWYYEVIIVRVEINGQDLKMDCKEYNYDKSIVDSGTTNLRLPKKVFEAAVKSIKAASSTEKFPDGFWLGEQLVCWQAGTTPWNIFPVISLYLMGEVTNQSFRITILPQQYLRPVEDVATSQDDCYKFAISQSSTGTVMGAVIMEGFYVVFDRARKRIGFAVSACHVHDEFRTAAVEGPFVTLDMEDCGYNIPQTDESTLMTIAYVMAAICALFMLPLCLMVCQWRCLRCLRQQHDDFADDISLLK
Sequence of human Caspase 5 (CASP5), CASP5 (gene 838) (P51878 whole entry, looked up): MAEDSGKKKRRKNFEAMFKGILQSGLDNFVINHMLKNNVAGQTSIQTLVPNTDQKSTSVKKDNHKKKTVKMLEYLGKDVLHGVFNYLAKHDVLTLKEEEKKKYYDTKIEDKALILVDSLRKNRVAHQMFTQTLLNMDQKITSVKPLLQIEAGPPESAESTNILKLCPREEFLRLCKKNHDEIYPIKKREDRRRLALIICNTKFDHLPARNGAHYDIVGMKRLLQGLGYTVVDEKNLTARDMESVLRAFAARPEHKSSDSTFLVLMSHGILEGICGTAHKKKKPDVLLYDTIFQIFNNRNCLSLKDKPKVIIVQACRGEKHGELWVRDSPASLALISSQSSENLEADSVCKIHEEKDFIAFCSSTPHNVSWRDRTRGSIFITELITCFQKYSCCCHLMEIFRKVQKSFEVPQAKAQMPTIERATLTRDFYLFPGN
Sequence of rat CYP2C13, Cyp2c13 (gene 171521) (P20814 whole entry, looked up): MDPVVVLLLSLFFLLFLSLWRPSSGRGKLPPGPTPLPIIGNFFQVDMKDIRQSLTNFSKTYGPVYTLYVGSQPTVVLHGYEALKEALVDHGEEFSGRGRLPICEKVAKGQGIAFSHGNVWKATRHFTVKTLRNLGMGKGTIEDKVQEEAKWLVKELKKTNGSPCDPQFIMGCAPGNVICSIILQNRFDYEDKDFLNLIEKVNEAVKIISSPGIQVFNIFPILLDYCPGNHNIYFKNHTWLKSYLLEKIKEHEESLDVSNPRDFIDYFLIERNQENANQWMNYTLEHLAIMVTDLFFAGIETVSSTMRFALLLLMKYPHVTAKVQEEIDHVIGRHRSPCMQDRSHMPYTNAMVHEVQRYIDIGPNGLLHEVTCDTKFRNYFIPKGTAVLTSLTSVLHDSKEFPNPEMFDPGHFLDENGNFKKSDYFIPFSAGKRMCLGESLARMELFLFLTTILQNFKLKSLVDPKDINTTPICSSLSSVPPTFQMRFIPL
Sequence of Cytochrome P450 3A4 (Homo sapiens) (P08684 whole entry, looked up): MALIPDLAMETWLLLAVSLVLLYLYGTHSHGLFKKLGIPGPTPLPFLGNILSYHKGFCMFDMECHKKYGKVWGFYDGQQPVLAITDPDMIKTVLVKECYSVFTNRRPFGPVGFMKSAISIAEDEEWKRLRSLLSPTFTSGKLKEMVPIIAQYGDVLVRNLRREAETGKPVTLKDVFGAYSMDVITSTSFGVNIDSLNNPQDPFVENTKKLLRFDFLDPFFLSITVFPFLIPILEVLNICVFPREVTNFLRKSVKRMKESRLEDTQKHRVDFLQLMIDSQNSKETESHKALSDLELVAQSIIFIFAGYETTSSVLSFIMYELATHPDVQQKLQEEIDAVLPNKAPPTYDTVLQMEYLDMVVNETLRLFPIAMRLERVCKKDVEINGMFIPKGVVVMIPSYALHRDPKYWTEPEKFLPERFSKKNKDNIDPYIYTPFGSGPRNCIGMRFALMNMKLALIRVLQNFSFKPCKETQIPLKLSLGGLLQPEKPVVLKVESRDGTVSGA
Sequence of human Caspase 4 (CASP4), CASP4 (gene 837) (P49662 whole entry, looked up): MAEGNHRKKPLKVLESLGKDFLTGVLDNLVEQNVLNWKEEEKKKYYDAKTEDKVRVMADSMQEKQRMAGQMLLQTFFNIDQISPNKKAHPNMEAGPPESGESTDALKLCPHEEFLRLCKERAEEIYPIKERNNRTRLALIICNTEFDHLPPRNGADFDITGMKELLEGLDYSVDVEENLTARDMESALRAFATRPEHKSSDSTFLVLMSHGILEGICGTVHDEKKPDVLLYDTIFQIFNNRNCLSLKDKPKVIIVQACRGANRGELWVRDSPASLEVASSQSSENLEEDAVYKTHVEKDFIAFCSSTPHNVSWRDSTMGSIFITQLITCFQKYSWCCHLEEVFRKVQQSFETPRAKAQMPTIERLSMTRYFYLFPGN
Sequence of rat CYP3A2, Cyp3a2 (gene 266682) (P05183 whole entry, looked up): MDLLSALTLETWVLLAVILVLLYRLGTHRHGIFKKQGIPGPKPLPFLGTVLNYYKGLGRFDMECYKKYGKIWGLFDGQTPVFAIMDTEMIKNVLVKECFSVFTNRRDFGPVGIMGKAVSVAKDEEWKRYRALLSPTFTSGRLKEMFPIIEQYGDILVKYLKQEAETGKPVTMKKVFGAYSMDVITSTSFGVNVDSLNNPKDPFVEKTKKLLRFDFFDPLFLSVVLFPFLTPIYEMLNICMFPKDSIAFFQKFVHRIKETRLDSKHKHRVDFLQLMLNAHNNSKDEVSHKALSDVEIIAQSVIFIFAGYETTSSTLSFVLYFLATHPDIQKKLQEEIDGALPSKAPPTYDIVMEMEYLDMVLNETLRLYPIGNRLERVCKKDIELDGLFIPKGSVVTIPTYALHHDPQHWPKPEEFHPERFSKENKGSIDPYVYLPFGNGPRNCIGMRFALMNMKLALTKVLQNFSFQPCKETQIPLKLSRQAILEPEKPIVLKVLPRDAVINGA
Sequence of Caspase-3 (Homo sapiens) (P42574 whole entry, looked up): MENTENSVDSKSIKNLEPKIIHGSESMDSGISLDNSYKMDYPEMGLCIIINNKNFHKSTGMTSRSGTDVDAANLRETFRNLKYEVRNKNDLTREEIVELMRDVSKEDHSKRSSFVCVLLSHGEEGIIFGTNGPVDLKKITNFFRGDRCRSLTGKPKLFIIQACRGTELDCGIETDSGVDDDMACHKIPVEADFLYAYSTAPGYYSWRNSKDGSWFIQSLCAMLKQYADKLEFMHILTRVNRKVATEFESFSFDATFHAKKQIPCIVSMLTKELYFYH
Sequence of human Acid Phosphatase 1 (ACP1), ACP1 (gene 52) (P24666 whole entry, looked up): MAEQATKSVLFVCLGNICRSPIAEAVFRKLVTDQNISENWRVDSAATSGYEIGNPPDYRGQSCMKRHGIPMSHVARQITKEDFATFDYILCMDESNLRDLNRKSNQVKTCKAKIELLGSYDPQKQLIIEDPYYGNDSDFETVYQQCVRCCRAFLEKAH

In the case of `Cc1nn(C)c(Oc2ccccc2)c1C=NOCc1ccc(C(=O)OC(C)(C)C)cc1`, the AC50 (usually the concentration at which the activity in the assay is half-maximal) in assay [1] was 3.32 µM (active). In addition, the outcome in assay [2] and in assay [3] was inactive.

With `CCN(Cc1c(F)cccc1Cl)c1c([N+](=O)[O-])cc(C(F)(F)F)cc1[N+](=O)[O-]`, the values for the AC50 in assay [1] and in [4] were 10 µM (active) and 4.04 µM (active), respectively.

For the compound `C[C@]12CC[C@@H]3c4ccc(O)cc4C[C@@H](CCCCCCCCCS(=O)CCCC(F)(F)C(F)(F)F)[C@H]3[C@@H]1CC[C@@H]2O` (some centres not stated), the compound was classed as inactive in assay [5].

Consider `CCCCC(CC)CN1C(=O)C2C3C=CC(C3)C2C1=O` (configuration not stated), for which the AC50 in assay [6] is 3 µM (active); in assay [1], 8.18 µM (active); in assay [4], 6.87 µM (active). In assay [7], the outcome was inactive.

`N[C@@H](Cc1cc(I)c(Oc2ccc(O)c(I)c2)c(I)c1)C(=O)O`: the AC50 in assay [8] was 8.73 µM (active); in [5] it was 25.9 µM (active).

In the case of `COC(=O)c1cccc(C)c1S(=O)(=O)NC(=O)Nc1nc(OCC(F)(F)F)nc(N(C)C)n1`, the result in the assay with Caspase-3 (Homo sapiens) was inactive.

Take `O=C(Nc1ccc([N+](=O)[O-])cc1Cl)c1cc(Cl)ccc1O`: the compound was classed as inactive (in assay [9]; in the assay with Caspase-3 (Homo sapiens); in [7]).

Take `CCCN(CCC)C(=O)SCC`: in assay [1], the AC50 is 8.68 µM (active) and the compound was called inactive.

For the compound `CCC(O)=C1C(=O)CC(C(=O)O)CC1=O` (configuration not stated), the compound was called inactive in [6], in assay [8], in assay [7] and in assay [10].

For `O=C(O)C1(C(=O)Nc2ccc(Cl)cc2Cl)CC1`, the results for the concentration at half-maximal activity (AC50) in [11] and in assay [8] were 39.2 µM (active) and 3.02 µM (active), respectively.

With `CCOC(=O)C(C)Oc1ccc(Oc2nc3ccc(Cl)cc3o2)cc1` (configuration not stated), the AC50 in assay [1] was 10 µM (active); in [2] it was 2 µM (active).

As for `CC1(C)C(C=C(Cl)Cl)C1C(=O)OCc1cccc(Oc2ccccc2)c1` (configuration not stated), in [1], the compound was classed as inactive. Besides, in [5], the half-maximal activity concentration (AC50) is 40.2 µM (active).

For the compound `C#C[C@]1(O)CC[C@H]2[C@@H]3CCC4=CC(=O)CC[C@@H]4[C@H]3CC[C@@]21CC`, the concentration at half-maximal activity (AC50) in assay [1] is 1.24 µM (active).

Regarding `CCCCOC(=O)[C@@H](C)Oc1ccc(Oc2ccc(C(F)(F)F)cn2)cc1`, the result in [1], in assay [9] and in assay [5] was inactive.

For the compound `CCOC(=O)[C@H](C)Oc1ccc(Oc2nc3ccc(Cl)cc3o2)cc1`, the call in assay [1] was inactive. The half-maximal activity concentration (AC50) in assay [2] is 10 µM (active).

As for `S=C([S-])NCCNC(=S)[S-].[Mn+2]`, the AC50 in [12] is 10 µM (active); in assay [1], 5.86 µM (active); in assay [3] it was 10 µM (active); in assay [8], 15.1 µM (active); in [9], 1.05 µM (active); in assay [5], 17.6 µM (active). Also, the half-maximal activity concentration (AC50) in [7] is 0.606 µM (active). The compound was classed as inactive in [10].

Values taken from PubChem BioAssay (EPA / NIEHS).
